Experimental data taken from PubChem BioAssay (NCI).
This is part of a sample that, as a whole, favours compounds with a hit. Of some 83,000 tested, about 20% had one in any assay.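 Negative percent growth values reflect cell death: -40 means 40% of the cells present at the start died, and -100 means all died.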 Activity calls are given as the source filed them. How the source made its calls: active means growth percent below 10; inactive means the rest.

Columns and labels:
Assay in all cases: NCI-60 one-dose screen, 48 h (100 = growth as untreated, 0 = no growth, -100 = all killed)
Settings in all cases: 10 µM unless noted
[1] = system: HCT-15 colon
[2] = system: HT29 colon
[3] = system: SNB-75 CNS
[4] = system: SNB-19 CNS
[5] = system: U251 CNS
[6] = system: PC-3 prostate
[7] = system: SK-MEL-5 melanoma
[8] = system: UACC-62 melanoma
[9] = system: LOX IMVI melanoma
[10] = system: SK-MEL-28 melanoma

Measured: growth

Nc1nc(-c2ccccc2)c(N=Nc2ccc(Cl)cc2Cl)s1
active: [1] -86% | [2] -60.4% | [3] -36.5% | [4] -18.1% | [5] -10.7% | [6] -1.78% | [7] -99.2% | [8] -49.5% | [9] -99.5% | [10] -55.8%

Cc1ccc2c(c1)/C(=C/C(=O)c1cc3ccccc3oc1=O)C(=O)N2
active: [1] -20.4%
inactive: [2] 59.9% | [3] 88.7% | [4] 87.8% | [5] 73.9% | [6] 73.5% | [7] 94.2% | [8] 49.7% | [9] 27.4% | [10] 55.7%

O=C(c1cc2cc(OCCCN3CCC3)ccc2[nH]1)N1C[C@@H](CCl)c2c1cc(OCc1ccccc1)c1ccccc21
active: [1] -21.1% | [2] -25.2% | [3] -79.5% | [4] -12.1% | [5] -80.7% | [6] -21.4% | [7] -23.2% | [8] -82.6% | [9] -94.2% | [10] -45.8%

COc1ccc(NC(=O)CSc2nnc(-c3ccc(-c4nc5ccccc5[nH]4)cc3)o2)cc1
active: [4] -5.58% | [5] -68.2% | [9] -63.9% | [10] -72.3%
inactive: [1] 18.2% | [2] 18% | [3] 63.4% | [6] 25.1% | [7] 14% | [8] 17.8%

COc1cccc(NC(=O)c2ccc(NC(=O)CCl)s2)c1
active: [1] -29.7% | [2] -7.55% | [5] -39.9% | [6] -12.4% | [8] -19.4% | [9] -94.9%
inactive: [3] 74.6% | [4] 73.8% | [7] 32.1% | [10] 51%

COc1ccc(NC(=O)Nc2nc3ccc([N+](=O)[O-])cc3s2)cc1
active: [1] 9.87% | [5] 0.863% | [7] -70.7%
inactive: [2] 58.1% | [3] 62.3% | [4] 14.6% | [6] 10.5% | [8] 36.2% | [9] 33.8% | [10] 47.7%

Cc1ccc(C(=O)Nc2cc(-n3ccnc3)cc(C(F)(F)F)c2)cc1-n1cc(-c2cnc3cccnn23)nn1
inactive: [1] 97.4% | [2] 39.2% | [3] 132% | [4] 118% | [5] 112% | [6] 123% | [7] 73% | [8] 19.5% | [9] 39.4% | [10] 34.6%

CC(=O)c1c2c(c3ccc4c5ccccc5ccc4n13)C(=O)c1ccccc1C2=O
inactive: [1] 81.6% | [2] 107% | [3] 93.8% | [4] 65.4% | [5] 82.9% | [6] 77.5% | [7] 63.7% | [8] 87% | [9] 64.5% | [10] 101%

NCCCCn1c(SCCc2c[nH]c3ccccc23)nnc1-c1ccc2ccccc2n1
active: [1] -1.2% | [2] -45.3% | [3] 0.128% | [5] -84.8% | [6] 2.82% | [7] -99.4% | [8] -88.5% | [9] -95.6% | [10] -97.4%
inactive: [4] 18.6%

COc1ccc(-n2c(NC(=O)N3CCN(C)CC3)c(C#N)c3ccccc32)cc1
inactive: [1] 57.5% | [2] 84.2% | [4] 52.9% | [5] 41.9% | [6] 58.2% | [7] 37.4% | [8] 50.9% | [10] 68.8%
active: [3] -4.12% | [9] 9.35%

CCCCCCCOc1ccc(S(=O)(=O)Nc2ccc(C)c(F)c2C(=O)O)cc1
inactive: [1] 79.4% | [2] 121% | [3] 104% | [4] 89.4% | [5] 91.4% | [6] 91% | [7] 96.7% | [8] 90.6% | [9] 98.9% | [10] 117%

CS(=O)(=O)Nc1cc(-c2ccc3ncnc(Nc4ccc(OCc5cccnc5)c(Cl)c4)c3c2)cnc1Cl
active: [2] 5.66% | [4] -0.382% | [5] -34.2% | [6] 3.42% | [7] -94.5% | [8] -64.3% | [9] -64.2% | [10] -6.84%
inactive: [1] 13.1% | [3] 10.7%

c1n[nH]cc1-c1nc2ccc3[nH]ncc3c2c2c1CC1(CCOCC1)CC2
inactive: [1] 39% | [2] 25.9% | [4] 37.4% | [5] 29.3% | [6] 47.4% | [7] 29% | [8] 14% | [9] 29.2% | [10] 27.1%
active: [3] 6.74%

COc1cc(C2C(C(=O)OCc3ccccc3)=C(C)Nc3nc4ccccc4n32)cc(OC)c1OC (stereo not given)
active: [3] -38.3% | [8] 2.04%
inactive: [1] 24.8% | [2] 37.3% | [4] 20.4% | [5] 27% | [6] 51.7% | [7] 17.3% | [9] 12.2% | [10] 33.9%

O=C(N/N=C/c1c[nH]c2ccccc12)Nc1ccc(F)c(Cl)c1
active: [9] 4.2%
inactive: [1] 20.2% | [2] 33.5% | [3] 48% | [4] 73.4% | [5] 42.2% | [6] 43.3% | [7] 34% | [8] 48.6% | [10] 58.8%

CN(C)c1nc(NCCNS(=O)(=O)c2ccc(C(=O)/C=C/c3ccc(C(F)(F)F)cc3)cc2)nc(N2CCOCC2)n1
inactive: [3] 59.5% | [4] 57.8% | [8] 48.2%
active: [1] -78.2% | [2] -73% | [5] -85.5% | [6] -60.1% | [7] -42.8% | [9] -99.2% | [10] -9.43%

O=c1c(-c2nc(-c3ccccc3)c(-c3ccccc3)[nH]2)coc2ccc(F)cc12
inactive: [1] 24.3% | [2] 68.1% | [3] 39% | [4] 38.8% | [5] 47.3% | [6] 41.9% | [7] 47.7% | [8] 49.9% | [9] 65.9% | [10] 69.6%

Cn1cc(-c2cc(N)n3nc(-c4c[nH]c5ccc(F)cc45)cc3n2)c2cc(Br)cnc21
active: [1] -11.7% | [9] -56.8%
inactive: [2] 25.8% | [3] 134% | [4] 98.3% | [5] 22.4% | [6] 53.8% | [7] 78.8% | [8] 73.7% | [10] 80%

CCOc1ccccc1[C@H]1C(C(=O)c2ccc(Cl)cc2)C2(N[C@@H]1c1ccccc1)C(=O)Nc1ccc(Cl)cc12 (stereo not given in full)
inactive: [1] 20.3% | [2] 10.7% | [3] 30.7% | [4] 37.7% | [5] 36.3% | [8] 17.5% | [9] 13.2% | [10] 41.2%
active: [6] 9.44% | [7] 6.43%

CC(C)(C)OC(=O)N1C/C(=C\c2ccc(F)cc2)C(=O)/C(=C/c2ccc(F)cc2)C1
active: [1] -61% | [2] -87.2% | [4] -89.6% | [5] -100% | [6] -31.1% | [7] -92.3% | [8] -96.1% | [9] -100% | [10] -95.9%
inactive: [3] 13.2%

O=C(Nc1ccc(F)cc1)Nc1nc2ccc([N+](=O)[O-])cc2s1
active: [1] 6.88% | [2] 4.5% | [3] -16.6% | [5] 6.53% | [7] -84% | [8] -5.55% | [10] 7.31%
inactive: [4] 15.1% | [6] 18.4% | [9] 12.5%

COC(=O)c1cc(C(=O)C(F)(F)F)n2c3ccccc3c3ccccc3c12
active: [3] 6.37%
inactive: [1] 93.8% | [2] 96.1% | [4] 67.8% | [5] 70.1% | [6] 66.8% | [7] 95.8% | [8] 69.3% | [9] 77.2% | [10] 111%

COc1ccc2nc(NC(=O)c3ccc(N(C)C)cc3)sc2c1
inactive: [1] 59.4% | [2] 100% | [3] 101% | [4] 84.4% | [5] 93.5% | [6] 71.3% | [7] 55.7% | [8] 69.9% | [9] 87% | [10] 95%

COc1cc2cc(C(=O)N3C[C@@H](CCl)c4c3cc(OC(=O)N(CCC(=O)N3CCN(C)CC3)[C@H]3CCSSC3)c3ccccc43)[nH]c2c(OC)c1OC
active: [1] -52.1% | [2] -49.4% | [3] -68.7% | [4] -7.02% | [5] -68% | [6] -4.51% | [7] -86.3% | [8] -91.8% | [9] -99.5% | [10] -94.1%

CN1CCN(C(=O)Oc2cc3c(c4ccccc24)[C@H](CCl)CN3C(=O)c2cc3cc(OCCCN4CCC4)ccc3[nH]2)[C@@H]2CSSC[C@H]21
active: [1] 2.11% | [2] 2.15% | [3] -64.6% | [4] -64.6% | [5] -42.8% | [6] -12.2% | [7] -74.1% | [8] -81.9% | [9] -61.6% | [10] -39.5%

COc1sc(/C=N/NC(=O)c2[nH]c3ccc(Br)cc3c2-c2ccccc2)cc1Cl
inactive: [3] 42%
active: [1] -26.2% | [2] -52.8% | [4] -46% | [5] -40.7% | [6] 4.59% | [7] -91.1% | [8] -30.6% | [9] -91.7% | [10] -33.1%
